Here are results for 89 compounds from PubChem BioAssay AID488895 (Broad Institute, 2010).

Several values for one entry are separate records, joined by “and”; a condition that tells them apart may be missing. Identical values can stand only once. Screen size: about 340,000 compounds; about 120 (0.035%) were called active.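 How the source made its calls: active means mean replicate inhibition at least 50% and at least half of replicates individually reaching 50%; inconclusive means only one of the two criteria met; inactive means neither criterion met.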 The entries come from a sample that favours actives as a whole.

The experiment can be described thus: E. coli Tat export inhibitors, primary screen, MC4100, TorA-mCherry reporter, fluorescence, single point (AID 488895).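 Further: exported cargo escapes ClpAP degradation while cytoplasmic cargo is degraded and loses fluorescence; 0% = median of neutral control wells and 100% = median of NaSCN control wells.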 The following applies: at 10 µM, active compounds read high.
Broadly, the inhibition is the relative decrease from the control value, in per cent. For the compound `COc1ccc(C(=O)O)cc1S(=O)(=O)NC1CCN(Cc2ccccc2)CC1`, the inhibition was -6.45% (inactive).

For `COc1ccc(NC(=O)CSc2nc(NS(=O)(=O)c3ccc(C)cc3)cc(=O)[nH]2)cc1`, the inhibition is 0.509% (inactive).

With `CCCn1c(C)cc(/C=C(\C#N)C(=O)OCC(=O)N(C)c2c(N)n(Cc3ccccc3)c(=O)[nH]c2=O)c1C`, the inhibition is 11% (inactive).

Take `CCn1ccnc1CN1CCCC(C(=O)c2ccc3c4c(cccc24)CC3)C1` (centres undefined): the inhibition is -0.858% (inactive).

Regarding `Cn1c(SCC(=O)N2CCCC2)nnc1-c1ccc2c(c1)OCO2`, the inhibition was -0.749% (inactive).

As for `CCn1c(SCC(=O)c2ccc(Cl)s2)nnc1-c1cccs1`, the inhibition was -0.241% (inactive).

For the compound `COc1ccc(-c2nonc2NC(=O)c2oc3ccc(F)cc3c2C)cc1OC`, the inhibition was -6.3% (inactive).

`CC1CN(C(=S)Nc2ccccc2F)CC(C)O1` (centres undefined): the inhibition is 6.69% (inactive).

Consider `CCc1ccc(NC(=O)c2ccc(Cn3cc([N+](=O)[O-])cn3)cc2)cc1`, for which the inhibition is 1.09% (inactive).

As for `NC(=O)C1(N2CCCCC2)CCN(C(=O)c2ccc(C#Cc3ccccc3)o2)CC1`, the inhibition was -3.45% (inactive).

As to `CC(OC(=O)c1ccc(-n2cnnn2)cc1)C(=O)NCc1ccccc1` (centres undefined), the inhibition was -2.55% (inactive).

For the compound `COc1ccccc1NC(=O)COC(=O)Cc1ccc(S(=O)(=O)N2CCCCC2)s1`, the inhibition is -5.48% (inactive).

Regarding `C=CCn1c(SCc2c(C(=O)OC)sc(N)c2C(=O)OC)nnc1-c1ccc(Cl)cc1`, the inhibition was 0.305% (inactive).

As to `Cc1ccc(C(=O)NC2CCCC(C)C2C)cc1S(=O)(=O)N1CCCCC1` (centres undefined), the inhibition was -3.8% (inactive).

Turning to `CCN(C(=O)c1cc([N+](=O)[O-])ccc1NCc1cccnc1)c1ccccc1`, the inhibition is -1.18% (inactive).

`Cn1c(SCC(=O)NC2CCCCC2)nnc1-c1cc2ccccc2o1`: the inhibition was 1.56% (inactive).

As to `COc1ccc(Cl)cc1NC(=O)CN(C)C(=O)c1ccc2n[nH]nc2c1`, the inhibition is -3.85% (inactive).

`COCCCn1c(SCc2cccc(OC)c2)nc2cc(OC)c(OC)cc2c1=N`: the inhibition was 8.62% (inactive).

In the case of `CCn1cc(C(=O)NCCC(=O)NCCO)c(=O)c2cc3c(cc21)OCO3`, the inhibition is 0.475% (inactive).

Turning to `CCC(C)NC(=O)C1c2ccccc2C(=O)N1Cc1ccccc1` (centres undefined), the inhibition was -2.59% (inactive).

For the compound `CCNC(=O)CC1C(=O)N(c2ccc(OC)cc2)C(=S)N1CCc1ccncc1` (centres undefined), the inhibition was 5.06% (inactive).

For the compound `CC(C)CN(CC(C)C)C(=O)CN1c2cccc3cccc(c23)S1(=O)=O`, the inhibition is 0.144% (inactive).

Regarding `O=C(COC(=O)c1ccc(N2CCCC2=O)cc1)c1ccc(OC(F)F)cc1`, the inhibition is 6.18% (inactive).

As to `O=C(Nc1cccc(F)c1)NC1CCCCCCC1`, the inhibition is 3.94% (inactive).

On to `CC(=O)NC(=S)NNC(=O)c1ccc(Br)cc1`, for which the inhibition was 10.8% (inactive).

On to `CSc1ccc(/C=C/C(=O)NC23CC4CC(CC(C4)C2)C3)cc1`, for which the inhibition is 1.4% (inactive).

As to `O=C1NCCn2nc3ccccc3c21`, the inhibition was -31.2% (inactive).

For the compound `CC(C)(C)S(=O)(=O)N1Cc2cc(CO)cc(CCO)c2[C@H]1CCO`, the inhibition was -5.8% (inactive).

Consider `CCOC(=O)N1CCC(N2Cc3cccc(C(=O)Nc4c(C)cccc4CC)c3C2=O)CC1`, for which the inhibition was 14.7% (inactive).

Take `CC1(C)O[C@@H]2[C@H](O1)[C@@H](COS(=O)(=O)O)O[C@H]2n1ccc(=O)[nH]c1=O`: the inhibition was -1.01% (inactive).

Regarding `CCn1c(CC(=O)Nc2ccccc2)nnc1SCC(=O)N1CCOCC1`, the inhibition was -5.24% (inactive).

Consider `CCc1nnc(NS(=O)(=O)c2ccc(NC(=S)NC(=O)/C=C/c3cccs3)cc2)s1`, for which the inhibition was 3.92% (inactive).

Take `CN1CCN(c2cc3c(cc2F)c(=O)c(C(=O)O)cn3CCF)CC1`: the inhibition is 81.7% (active).

As for `COc1cc2c(cc1OC)C(c1ccccc1Br)NC(=O)C2` (centres undefined), the inhibition was 4.97% (inactive).

Turning to `COc1ccc(NC(=O)c2cc([N+](=O)[O-])ccc2NC(=O)CNC2CCCCC2C)c(OC)c1` (centres undefined), the inhibition was 3.4% (inactive).

Consider `CC(=O)N1CCN(CC(c2ccccc2)c2ccccc2)CC1`, for which the inhibition was -7.44% (inactive).

`CN(CC1CCCO1)S(=O)(=O)c1ccc(C(=O)Nc2ccc([N+](=O)[O-])cc2)cc1` (centres undefined): the inhibition is -6.82% (inactive).

Consider `CCc1c(O)cc2n(c1=O)-c1ccccc1C2(C)C`, for which the inhibition is -2.57% (inactive).

Turning to `CCC(C)Sc1nc(C)nc2c1c(=O)n(C)c(=O)n2C` (centres undefined), the inhibition was -2.92% (inactive).

In the case of `COc1ccc(C(=O)N/N=C(\C)CC(=O)Nc2ccc(Cl)cn2)cc1`, the inhibition was -26.7% (inactive).

In the case of `Cc1cc(C)c(OCCN2CC(C)OC(C)C2)c(Br)c1` (centres undefined), the inhibition was 24.1% (inactive).

As for `COCCNc1nnc(SCC(=O)NNC(=O)c2ccco2)s1`, the inhibition was 3.66% (inactive).

Take `Cc1oc2cc3oc(=O)ccc3cc2c1C`: the inhibition was -9.08% (inactive).

`OC(COc1ccc(F)cc1Cl)CN1CCc2ccccc2C1` (centres undefined): the inhibition is 3.62% (inactive).

As for `Cc1cc(C(F)F)n2nc(C(=O)Nc3ccc(S(=O)(=O)NC45CC6CC(CC(C6)C4)C5)cc3)nc2n1`, the inhibition was 10.1% (inactive).

Regarding `O=S(=O)(c1ccc(F)cc1)n1ccc(-c2cnc(-c3ccccc3)s2)n1`, the inhibition is 1.96% (inactive).

As for `O=C(O)CCCn1cc(NC(=O)COc2cccc(Cl)c2)cn1`, the inhibition was -4.8% (inactive).

Turning to `CCCCCCCCCCCCC(NC(C)=O)(C(=O)OCC)C(=O)OCC`, the inhibition is 7.11% (inactive).

For the compound `CC(C)(C)c1ccc(/C=C/C(=O)NC2CCS(=O)(=O)C2)cc1` (centres undefined), the inhibition is 0.013% (inactive).

As to `Cc1noc(C)c1CSCC(=O)Nc1ccc(Br)cc1Cl`, the inhibition is -0.881% (inactive).

Consider `COc1cccc(CCNC(=O)COc2cccc3c2OC(C)(C)C3)c1`, for which the inhibition is -3.07% (inactive).

For `CC1Sc2ccc(C(=O)NCc3ccccc3Cl)cc2NC1=O` (centres undefined), the inhibition is -5.09% (inactive).

Take `CCCCCCn1cc(C(=O)O)c(=O)c2cc(F)c(N3CCCCC3)cc21`: the inhibition was 4.11% (inactive).

On to `CC1CCN(C(=S)NC2CC3CCC2C3)CC1` (centres undefined), for which the inhibition was -4.26% (inactive).

As to `O=C(Nc1nnc(C2=COCCO2)o1)c1ccc([N+](=O)[O-])s1`, the inhibition was -7.65% (inactive).

`Cc1noc(C)c1CCC(=O)O`: the inhibition is 1.5% (inactive).

Take `COC(=O)c1cc2n(n1)CCCNC2=O`: the inhibition was -2.39% (inactive).

Regarding `O=C(c1cn(-c2ccccc2)nc1-c1cccnc1)N1CCN(S(=O)(=O)c2ccccc2F)CC1`, the inhibition was 7.82% (inactive).

As for `CN1CCN(S(=O)(=O)c2ccc(N3CCN(c4ccccc4O)CC3)c([N+](=O)[O-])c2)CC1`, the inhibition was -4.89% (inactive).

With `CC(=O)Nc1ccc(OCCC[n+]2cccc(C(=O)[O-])c2)cc1`, the inhibition was 0.863% (inactive).

Take `CC(CCN1CCN=C1N(C)C)c1ccccc1` (centres undefined): the inhibition is 1.28% (inactive).

With `CCCOc1ccc2c3c(c(=O)oc2c1OCCC)CCC3`, the inhibition is 14.7% (inactive).

With `CCn1cc(C(=O)NCCO)c(=O)c2cc(F)c(N3CCN(C)CC3)cc21`, the inhibition is 81.4% (active).

For `CNC(=O)c1nnc(Cc2ccc(Cl)cc2)o1`, the inhibition is -1.7% (inactive).

Regarding `COC(=O)c1ccc(CN(c2ccccc2OC)S(=O)(=O)c2cccs2)o1`, the inhibition is 22.7% (inactive).

Regarding `CC(C)C(=O)Nc1ccc2c(c1)oc1ccccc12`, the inhibition is -2.62% (inactive).

With `O=C(NCC(=O)N(Cc1cccs1)C(C(=O)NC1CCCCC1)c1ccco1)c1cccs1` (centres undefined), the inhibition is 7.02% (inactive).

As for `COc1cccc(C(C(=O)NC2CCCC2)N(C(=O)c2ccco2)c2cccc(C(C)=O)c2)c1OC` (centres undefined), the inhibition was 7.67% (inactive).

Consider `Cc1ccc(Cl)cc1NC(=O)COC(=O)C1CCCCC1`, for which the inhibition was 6.67% (inactive).

With `N#Cc1nc(N)nc(N(c2ccccc2)c2ccccc2)n1`, the inhibition is -1.07% (inactive).

Take `O=C(O)CCc1nc2cc(Cl)ccc2n(Cc2ccccc2)c1=O`: the inhibition is 3.23% (inactive).

For the compound `CC(=O)N1CCSc2ccc(S(=O)(=O)N3CCC(C)CC3)cc21`, the inhibition was 2.03% (inactive).

Take `COc1ccc(N2CC(C(=O)NCCN3C(=O)S/C(=C\c4cccnc4)C3=O)CC2=O)c(OC)c1` (centres undefined): the inhibition was -1.64% (inactive).

`CN(CCc1ccccc1)C(=O)c1cccc(NC(=O)Cc2cccc(NC(=O)C3CCCN(C(=O)C4CCC4)C3)c2)c1` (centres undefined): the inhibition was 2.65% (inactive).

As for `O=C(/C=C/Nc1ccc(S(=O)(=O)Nc2cnc3ccccc3n2)cc1)c1cccnc1`, the inhibition was -0.716% (inactive).

In the case of `O=C(NCc1ccc(Cl)cc1)c1cc2c(nc3sccn32)s1`, the inhibition was -1.5% (inactive).

Turning to `O=C(/C=N/O)Nc1ccccc1`, the inhibition was 1.32% (inactive).

In the case of `CC(C)[C@H](NC(=O)N1CCn2c1nc1ccccc12)C(=O)NC1CC1`, the inhibition was 3.55% (inactive).

In the case of `COCCCC1CCN(C(=O)C2CCC(=O)N(C3CCCCCC3)C2)CC1` (centres undefined), the inhibition was 1.02% (inactive).

On to `COC(=O)/C=C(\Oc1ccccc1)C1(O)CCCCC1`, for which the inhibition was -5.03% (inactive).

On to `COc1ccc(-c2nn(C)c(=O)c3ccccc23)cc1CNC(=O)C1CCCCC1`, for which the inhibition is 5.51% (inactive).

For `COc1cccc(-c2ccc(SCC(=O)N3CCN(c4ccccc4)CC3)nn2)c1`, the inhibition was 2.75% (inactive).

With `CC(NC(=O)COc1cccnc1[N+](=O)[O-])c1ccc(Cl)cc1Cl` (centres undefined), the inhibition is -4.49% (inactive).

`C=C1c2c(Cl)ccc(O)c2C(O)=C2C(=O)[C@]3(O)C(O)=C(C(N)=O)C(=O)[C@@H](N(C)C)[C@@H]3[C@@H](O)C12` (some centres undefined): the inhibition is 28.9% (inactive).

As to `CC1(C)C(=O)C2(CCCCC2)C(=O)OC1c1cccs1` (centres undefined), the inhibition is 3.17% (inactive).

As for `Cc1ccc(NC(=O)CN(C)C(=O)c2ccc(Cl)c(S(=O)(=O)NCc3ccco3)c2)cc1`, the inhibition was -9.55% (inactive).

`CN1CC(=O)N=C1N`: the inhibition is -7.3% (inactive) and -13.2% (inactive).

For the compound `Cc1cc(S(=O)(=O)NCc2ccccn2)c(Cl)cc1Cl`, the inhibition is -16.8% (inactive).

For `CCOC(=O)c1sc2nc(C)nc(SCC(N)=O)c2c1C`, the inhibition is -4.58% (inactive).
